Measurements from PubChem BioAssay (Tox21).
Inconclusive results are not listed. A number with no mark means an inactive call. The call rests on the fitted dose curve; in most records, active means well fitted activation curve with a large enough effect in the signal ratio in the repeat runs (not every such curve was filed as active); inconclusive means weak or mixed curves; inactive means flat fitted curve, though single readings scatter; the % refers to the signal ratio.
On the % scale 0 is the no-effect control and ±100 the full control effect.

Test: qHTS assay to identify small molecule agonists of the hypoxia (HIF-1) signaling pathway (AID 1224846)
Conditions: HRE-bla ME-180 cells, beta-lactamase ratio, 17 h; series mostly up to 76.8 µM; activation: at the top concentration
Description: U.S. Tox21 Program National Center for Advancing Translational Sciences [NCATS] NIH Chemical Genomics Center [NCGC] U.S. Environmental Protection Agency [EPA] National Institutes of Environmental Health Sciences [NIEHS] National Toxicology Program [NTP] U.S. Food and Drug Administration [FDA] Tox21 Assay Overview: Hypoxia-inducible factor-1 (HIF-1) is the major hypoxia-regulated transcription factor that controls cellular responses to low oxygen concentration. HIF-1 is composed of two subunits: hypoxia responsive HIF-1-alpha and constitutively expressed HIF-1-beta, which is also known as aryl hydrocarbon receptor nuclear translocator. During hypoxic conditions, HIF-1-alpha heterodimerizes with HIF-1-beta and translocates into the nucleus where the HIF-1 complex binds to the hypoxia-response element (HRE) and activates expression of target genes such as VEGF (vascular endothelial growth factor). The HIF-1 pathway is essential to normal growth and development, and is involved in the pathophysiology of cancer, inflammation, and ischemia. Using a beta-lactamase reporter-gene under control of the hypoxia response element, a cell-based assay [CellSensor(TM) HRE-bla ME-180 from Life Technologies, Carlsbad, CA] was used to measure hypoxia-induced signaling. Tox21 10K library compounds were measured for their ability to induce the reporter gene activity.
Tox21 Assay Protocol Summary: HRE-bla ME-180 cells were dispensed at 2,000 cells per well in 6 uL of assay medium containing 0.5% dialyzed FBS into black wall/clear-bottom 1536-well plates using a Multidrop Combi (Thermo Scientific, Waltham, MA) dispenser. After the assay plates were incubated at 37C and 5% CO2 for 5 hrs, 23 nL of compounds dissolved in DMSO, positive controls or DMSO only was transferred to each well of the assay plate using a Pintool station (Kalypsys, San Diego, CA). The assay plates were incubated at 37C and 5% CO2 for 17 hrs. One uL of LiveBLAzerTM B/G FRET substrate (CCF4-AM) (Life Technologies) was added to each well using a Flying Reagent Dispenser (Aurora Discovery, San Diego, CA).
With `CCCCCCCCC(CO)CCCCCC` (stereo not given) the “activation” value was 1.14%. For `Cc1cc(C)c(S(=O)(=O)O)cc1N=Nc1cc(S(=O)(=O)O)c2ccccc2c1O`, the “activation” value was -0.594%. In the case of `CCOC(=S)SSC(=S)OCC`, the “activation” value was -0.742%. In the case of `CCCCC(CC)(CO)CO`, the “activation” value was -0.526%. With `CN(c1nccc(=O)[nH]1)C1CCN(c2nc3ccccc3n2Cc2ccc(F)cc2)CC1` the “activation” value was -0.822% [at 35.5 µM]. With `O=[N+]([O-])c1cc[n+]([O-])cc1` the “activation” value was -0.712%. With `CC(C)(Oc1ccc(Cl)cc1)C(=O)OCCCOC(=O)C(C)(C)Oc1ccc(Cl)cc1` the “activation” value was 0.656% [at 35.5 µM]. In the case of `CC[C@H](C)[C@H](N)C(=O)O`, the “activation” value was -1.32% [at 35.5 µM]. With `CC(C)(C)C1CCCCC1O` (stereo not given) the “activation” value was -2.08%. In the case of `CCCCOCCOCCOCCOCCO`, the “activation” value was -1.39%. For `O=C(O)COC(=O)Cc1ccccc1Nc1c(Cl)cccc1Cl`, the “activation” value was 1.56% [at 35.5 µM]. With `CCCCCCOC(=O)CCC` the “activation” value was -0.817%. For `CCCCCCCCCCCCCCC1CO1` (stereo not given), the “activation” value was 1.09%. With `CCc1nn(C2CCCCC2)c2cc(C3(C#N)CCC(C(=O)O)CC3)ccc12` (stereo not given) the “activation” value was -2.42%. With `CCCCCCCCCO` the “activation” value was -1.39%. In the case of `COc1cc(C(C)(C)C)c(O)c(C(C)(C)C)c1`, the “activation” value was -0.498%. In the case of `C=CCCCCCC`, the “activation” value was 0.222%. `O=C(CCN1CCN2CCCC2C1)N1c2ccccc2Sc2ccc(Cl)cc21` (stereo not given) showed an activation of -0.917% [at 15.8 µM]. In the case of `CCCCOc1ccc(CC(=O)NO)cc1`, the “activation” value was 2.68% [at 35.5 µM]. In the case of `COCCO`, the “activation” value was 0.73%. In the case of `CC(=O)c1c(C)c([N+](=O)[O-])c(C(C)(C)C)c([N+](=O)[O-])c1C`, the “activation” value was 2.7%. For `Cc1ncsc1CCO`, the “activation” value was 0.872%. In the case of `Cc1ccc(C)o1`, the “activation” value was -0.33%. In the case of `C=C(C)C(=O)OC(C)C`, the “activation” value was -0.497%. With `CC/C(=C\C(=N/O)C(N)=O)C(C)[N+](=O)[O-]` (stereo not given) the “activation” value was 0.482%. In the case of `CCCCc1cc2ccccc2c(OCCN(C)C)n1`, the “activation” value was 4.65% [at 35.5 µM]. For `CCCCCC/C=C/C=O`, the “activation” value was -0.859%. In the case of `O=C(C(=O)c1ccc(Br)cc1)c1ccc(Br)cc1`, the activation was -1.03% [at 15.8 µM]. For `O=S1(=O)N=C(O)c2ccccc21`, the “activation” value was 0.168% [at 35.5 µM]. For `O=C(O)C1CCC(C(=O)O)CC1` (stereo not given), the “activation” value was -0.896%. With `O=C(O)/C=C/c1cnc[nH]1` the “activation” value was -0.0414%. Molecule `CCCCCCCCCCCCCCCCCBr` has an activation of -0.885% [at 15.8 µM]. For `CC(=O)SCc1ccco1`, the “activation” value was -1.1%. In the case of `OCCC1CCCCN1` (stereo not given), the “activation” value was 0.999%. With `CCCOc1ccc2nc(NC(=O)OC)[nH]c2c1` the “activation” value was 5.4% [at 35.5 µM]. For `CC(=O)OCCc1ccccc1`, the “activation” value was -1.32%. With `COc1ccc(C(C)=O)cc1` the “activation” value was -1.15%. For `O=C(Cl)c1ccc([N+](=O)[O-])cc1`, the “activation” value was 0.0605%. With `Cc1ccccn1` the “activation” value was -0.867%. With `Cc1ccc(C(C)c2ccc(C)c(C)c2)cc1C` the “activation” value was 1.87%.
